Experimental data as given in PubChem BioAssay AID1347055 (National Center for Advancing Translational Sciences (NCATS), 2019).
About 120 (0.22%) of roughly 54,000 compounds were called active. About 8% were inconclusive and are not listed. Calls come from the whole dose curve; as a rule, active = well fitted inhibition curve with a large enough effect; inconclusive = small, poorly fitted or top-dose-only effect, or effect the other way; inactive = flat fitted curve, though single readings scatter. This excerpt belongs to a sample that is enriched for actives.

These compounds were tested against Fumarate hydratase, mitochondrial (Homo sapiens) (UniProt P07954) (assay: Identification of activators of human fumarate hydratase by quantitative high-throughput screening). Settings: FH coupled MDH/diaphorase resazurin fluorescence, 15 min; series mostly up to 79.9 µM; activity change, negative = inhibition: at the top concentration.
% is set by controls: 0 for no effect and ±100 for the full control effect.
Note: the screen sought activators but most active calls are inhibition curves; nearly all actives have a fitted effect of over 45% in size.

Sequence of Fumarate hydratase, mitochondrial (Homo sapiens) (P07954 whole entry, looked up): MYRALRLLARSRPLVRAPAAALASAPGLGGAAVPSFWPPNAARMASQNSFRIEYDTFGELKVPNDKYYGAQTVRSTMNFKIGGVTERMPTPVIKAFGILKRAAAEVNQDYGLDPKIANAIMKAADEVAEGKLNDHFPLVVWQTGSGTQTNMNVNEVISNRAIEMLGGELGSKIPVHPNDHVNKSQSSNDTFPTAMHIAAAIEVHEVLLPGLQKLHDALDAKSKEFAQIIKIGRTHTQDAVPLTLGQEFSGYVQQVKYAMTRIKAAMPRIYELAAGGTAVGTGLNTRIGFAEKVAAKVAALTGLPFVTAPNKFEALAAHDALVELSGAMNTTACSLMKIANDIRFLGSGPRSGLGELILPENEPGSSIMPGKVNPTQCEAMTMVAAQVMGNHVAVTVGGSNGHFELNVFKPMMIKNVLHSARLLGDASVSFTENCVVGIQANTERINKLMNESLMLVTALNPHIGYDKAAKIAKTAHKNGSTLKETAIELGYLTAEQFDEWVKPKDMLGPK

Activity change, negative = inhibition, inactive:
CC(=O)N1CCc2cc(S(=O)(=O)NC(Cc3ccccc3)C(=O)NCc3ccc(C)cc3)ccc21 (stereo not given) 10.6%, CCOc1cc(C(=O)NCCc2csc3nc(-c4ccc(C)cc4)nn23)cc(OCC)c1OCC -0.27%, CC1(C)C[C@H]2C3=CCC4[C@@]5(C)CC[C@H](O[C@H]6O[C@H](C(=O)O)[C@@H](O)[C@H](O)[C@H]6O[C@H]6O[C@H](CO)[C@@H](O)[C@H](O)[C@H]6O[C@@H]6O[C@H](CO)[C@@H](O)[C@H](O)[C@H]6O)[C@](C)(CO)C5CC[C@@]4(C)[C@]3(C)CC[C@@]2(C)[C@H](O[C@@H]2OC[C@H](O)[C@H](OC3O[C@H](CO)[C@@H](O)[C@H](O)[C@H]3O)[C@H]2O)[C@@H]1O (stereo not given in full) 17.6% [at 13.5 µM], CCOC(=O)c1ccc(NC(=O)c2c(NCc3cccs3)sc3c2CCCC3)cc1 -9.56%, CCOc1ccc(S(=O)(=O)N2CCCCCC2)c2ccccc12 -12.1%, C=CC(C)(O)CC/C=C(\C)C(=O)OC1C(O)C(CO)OC(OC(=O)C23CCC(C)(C)CC2C2=CCC4C5(C)CCC(OC6OC(COC7OCC(OC(C)=O)C(O)C7OC7OC(COC(C)=O)C(O)C(O)C7OC(C)=O)C(O)C(O)C6OC6OCC(O)C(O)C6O)C(C)(C)C5CCC4(C)C2(C)C(O)C3O)C1OC1OCC(OC2OCC(O)C(OC3OCC(O)C(O)C3O)C2O)C(O)C1O (stereo not given) 3.1% [at 13.5 µM], CCCN(CCC)CCCNC(=O)Cn1ncc2c3ccccc3n(Cc3ccccc3)c2c1=O -13.9%, CC/C(=C(/CC)c1ccc(O)c(CN(CC)CC)c1)c1ccc(O)c(CN(CC)CC)c1 -1.42%, Cc1cc(C)c2sc(NC(=O)c3ccc(S(=O)(=O)N4CCCC4)cc3)nc2c1 3.95%, CN(C)c1cccc(Oc2cnc(Nc3cccc(O)c3)nc2)c1 -7.76%, CC(=O)/C=C/C1C(C)CC(O[C@@H]2O[C@H](CO)[C@@H](O)[C@H](O)[C@H]2O)CC1(C)C (stereo not given in full) -0.219% [at 53.3 µM], CC(=O)OC1CCC2(C)C(CCC3(C)C2CC=C2C4CC(C)(C)CCC4(C)CCC23C)C1(C)C(=O)O (stereo not given) -22% [at 53.3 µM], CCC/C=C/C=C/C1CC(O)C2(O)C(=O)OCC12 (stereo not given) 0.378%, Cc1cc(NC(=O)CC(C)C)cc(-c2nc3ncccc3o2)c1O -0.21%, CCOc1ccc(CNC(=O)c2cc(-c3ccc(Cl)s3)nc3ccccc23)cc1 12.2%, CC(C)C1=CC2C(CC[C@]2(C)O)[C@](C)(O)CC1 (stereo not given in full) -0.171%, CC1CN(C(=O)N2CCC(C(=O)NCc3ccco3)CC2)c2cc(Cl)ccc2O1 (stereo not given) 2.28%, CNC(=O)c1ccccc1Nc1nc(Nc2ccc3c(c2OC)CCC[C@@H](N2CCN(CCO)CC2)C3)ncc1Cl -3.28%, Cc1cc(NC(=O)CSc2ncc(C(=O)Nc3ccc(Cl)cc3)c(=O)n2C)no1 6.78%, C[C@H]1CC[C@@]2(OC1)O[C@H]1CC3C4CC[C@H]5C[C@@H](O)CC[C@]5(C)C4CC(=O)[C@]3(C)[C@H]1[C@@H]2C (stereo not given in full) -3.6% [at 53.3 µM]
